# Experimental data published in PubChem BioAssay.
# Calls of active or inactive are those of the source.
# Tests used:
# Albumin (Bos taurus) = Albumin (Bos taurus) (UniProt P02769); assay: compounds binding labelled BSA control protein – biochemical, small-molecule microarray, Alexa647 label, 635/667 nm fluorescence, artefact control for SMM control protein annotation, profiling panel (AID 1118); settings: BSA-A647 binding, fluorescence 635 nm, higher = more signal;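 note: score merges 667 nm emission intensity and signal-to-noise per printed compound spot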
# Chain of Albumin (Bos taurus) (P02769 whole entry, looked up): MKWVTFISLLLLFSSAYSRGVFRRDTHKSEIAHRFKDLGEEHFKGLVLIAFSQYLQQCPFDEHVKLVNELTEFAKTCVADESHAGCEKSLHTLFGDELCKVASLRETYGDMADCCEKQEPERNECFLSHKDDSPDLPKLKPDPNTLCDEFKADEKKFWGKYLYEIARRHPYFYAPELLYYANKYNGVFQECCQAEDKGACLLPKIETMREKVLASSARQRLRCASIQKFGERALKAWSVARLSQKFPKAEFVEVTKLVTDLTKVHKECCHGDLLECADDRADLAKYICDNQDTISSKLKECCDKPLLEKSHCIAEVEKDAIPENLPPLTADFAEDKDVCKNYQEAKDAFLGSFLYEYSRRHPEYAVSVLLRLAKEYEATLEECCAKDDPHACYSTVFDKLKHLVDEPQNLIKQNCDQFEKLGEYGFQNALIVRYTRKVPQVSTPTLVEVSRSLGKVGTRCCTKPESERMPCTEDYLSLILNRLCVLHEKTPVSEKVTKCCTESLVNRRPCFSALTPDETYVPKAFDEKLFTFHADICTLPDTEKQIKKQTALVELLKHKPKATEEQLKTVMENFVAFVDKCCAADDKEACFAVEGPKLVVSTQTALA
# [1] = probe aXIP binding to arrayed compounds – biochemical, NeuroSMM set, 635/667 nm fluorescence, primary screen (AID 1119); settings: small-molecule microarray, higher = more signal, called active from +8 up or from −8 down;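 note: probe is the protein aXip251-270 applied at 1 µg/mL to compound-printed slides; binding of probe to printed compounds measured as 667 nm fluorescence plus signal to noise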
# [2] = probe aNOTCH3 binding on compound microarray – biochemical, small-molecule microarray, 635/667 nm fluorescence, primary screen (AID 1120); settings: higher = more signal;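 note: probe is a biotin-tagged antibody raised against NOTCH3 rather than NOTCH3 protein; score merges spot fluorescence near 667 nm with spot signal to noise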
# [3] = probe aNOTCH2 binding on compound microarray – biochemical, small-molecule microarray, 635/667 nm fluorescence, primary screen (AID 1121); settings: higher = more signal;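 note: score merges feature fluorescence read at 667 nm with its signal to noise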
# [4] = molecular target: Carbonic anhydrase 2 (Homo sapiens) (UniProt P00918); assay: compounds binding carbonic anhydrase 2 – biochemical, small-molecule microarray, Alexa647-labelled CAII, profiling panel (AID 1122); settings: CAII-A647 binding fluorescence, higher = more signal
# [5] = COS7 lysate on small-molecule microarray, probe aHis, 635 nm (AID 1123); settings: COS7 cell lysate, fluorescence, higher = more signal;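 note: z-score combines 667nm fluorescence intensity with signal-to-noise per printed compound spot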
# [6] = probe aLAP1 signal on lysate-treated microarray – cell lysate, small-molecule microarray, COS7 lysate, primary screen (AID 1124); settings: probe aLAP1, fluorescence, higher = more signal;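 note: lysate comes from COS7 cells expressing LAP1 and is applied at 0.3 µg/mL; score merges spot fluorescence near 667 nm with signal-to-noise over triplicate slides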
# Sam68 (KHDRBS1) = assay: compounds binding KHDRBS1 protein – biochemical, small-molecule microarray, 635 nm fluorescence, primary screen (AID 1125); settings: higher = more signal;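 note: score merges 667 nm channel intensity with signal to noise over triplicate slides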
# [7] = tested on: Chordin-like protein 2 (CHRDL2); assay: compounds binding chordin-like 2 – biochemical, small-molecule microarray, 635 nm fluorescence, primary screen (AID 1126); settings: fluorescence 635 nm, higher = more signal;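 note: printed compound slides probed with Chrdl2 protein at 4 µg/mL for 1 h at 4 C; score merges 667 nm emission intensity with signal to noise over three replicate slides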
# [8] = molecular target: Concanavalin-A (Canavalia ensiformis) (UniProt P02866); assay: compounds binding concanavalin A lectin – biochemical, small-molecule microarray, Alexa647 label, 635 nm, artefact control for SMM control protein annotation, primary screen (AID 1127); settings: ConA-A647 binding fluorescence, higher = more signal;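 note: z combines 667 nm emission intensity with signal-to-noise across three replicate slides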
# Chain of Concanavalin-A (Canavalia ensiformis) (P02866 whole entry, looked up): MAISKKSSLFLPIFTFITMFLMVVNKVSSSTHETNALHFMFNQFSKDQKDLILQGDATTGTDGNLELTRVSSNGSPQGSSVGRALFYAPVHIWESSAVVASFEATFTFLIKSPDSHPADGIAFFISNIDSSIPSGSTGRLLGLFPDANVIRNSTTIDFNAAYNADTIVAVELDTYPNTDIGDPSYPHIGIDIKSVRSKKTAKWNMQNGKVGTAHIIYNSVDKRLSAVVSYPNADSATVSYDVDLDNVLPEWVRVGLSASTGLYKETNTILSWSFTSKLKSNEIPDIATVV
Structure (SMILES),composite z-score (Albumin (Bos taurus)),composite Z-score [1],composite z-score [2],composite z-score [3],composite z-score [4],composite z-score [5],composite z-score [6],composite z-score (Sam68 (KHDRBS1)),composite z-score [7],composite z-score [8]
CCN(CC)c1ccc(N2CC=CC34O[C@@H]5/C=C\CCC(C)OC(=O)C5[C@H]3C(=O)N(CCCO)[C@@H]4C2=O)cc1 (stereo not given in full),-0.909,0.589 (inactive),-0.185,-0.189,0.868,-0.368,-0.0197,-0.383,-0.618,-0.608
C#CCCCON=C1C[C@@H](O)[C@@H](O)[C@@H]2[C@@H]3C(=O)N(Cc4ccccc4)C(=O)[C@@H]3CC[C@H]12,0.344,0.497 (inactive),-0.056,-0.2,-0.009,0.363,-0.316,-0.0716,0.477,0.372
CC(=O)OC[C@H]1O[C@H](CCON=C(C)CCC(=O)OC[C@H]2O[C@H](C#Cc3ccccc3)C=C[C@@H]2Oc2ccc(C)cc2)C=C[C@@H]1OC(C)=O,0.208,0.131 (inactive),0.0322,-0.204,-0.085,0.1,0.448,0.287,0.401,0.194
O=C1O[C@@H](c2ccccc2)[C@@H](c2ccccc2)N2[C@@H](c3ccc(OCCO)cc3)[C@]3(C(=O)Nc4ccc(C#CCCO)cc43)[C@@H](C(=O)N3CCCCCCC3)[C@H]12,0.259,7.58 (inactive),1.66,0.745,0.896,3.6,1.02,1.3,1.25,1.15
COCCOC(=O)N1C(=O)[C@@]2(c3cc(C#CCNC(N)=O)ccc31)[C@H](c1ccc(O)cc1)N1[C@H](c3ccccc3)[C@H](c3ccccc3)OC(=O)[C@H]1[C@@H]2C(=O)N1CCCCCCC1,-0.466,-0.624 (inactive),0.207,-0.108,0.244,0.734,0.382,1.3,1.15,0.615
COC(=O)C1(C)C=C2C(=C(c3ccccc3)C(=O)C2C)CN1 (stereo not given),0.226,-0.107 (inactive),-0.128,0.0633,0.479,0.895,-0.368,-0.999,-0.368,-1.06
C=CC[C@@H]1C=C[C@H](ON=C[C@@H](OC)[C@H](C)C=CCC(=O)OC)[C@@H](CO)O1,-0.286,0.0176 (inactive),0.062,-0.0242,0.131,0.336,-0.108,0.496,0.075,-0.225
COC(=O)CC1OC1[C@H](C)[C@@H](OC)C(C)C (stereo not given in full),-0.294,0.406 (inactive),-0.0647,-0.124,0.232,-0.64,0.229,-0.22,1.03,-0.321
[N-]=[N+]=NCc1ccccc1C[C@]1(C(=O)NCc2ccccc2)N=C(c2ccc(OCCCO)cc2)O[C@H]1c1ccccc1N=[N+]=[N-],0.841,0.187 (inactive),0.531,-0.098,0.476,1.91,0.317,1.09,-0.38,0.822
O=C(NN=C1C[C@@H](O)[C@@H](O)[C@@H]2[C@@H]3C(=O)N(c4cccc(Oc5ccccc5)c4)C(=O)[C@@H]3CC[C@H]12)OCc1ccccc1,0.724,-0.558 (inactive),-0.0204,-0.204,-0.0039,1.82,0.122,-0.406,0.0071,0.186
C[C@@H](c1ccccc1)N1C(=O)[C@H]2[C@H]3[C@H](O)C=CC(=O)[C@@H]3CC[C@H]2C1=O,0.0343,-0.325 (inactive),-0.0932,-0.132,0.572,-0.263,0.146,0.456,0.778,0.518
O=C1[C@H]2[C@H]3[C@H](O)[C@H](O)CC(=NO[C@@H]4O[C@H](CO)[C@@H](O)[C@H](O)[C@H]4O)[C@H]3CC[C@H]2C(=O)N1C1CCCCC1,0.785,-0.0164 (inactive),0.11,-0.112,0.124,0.197,0.3,1.3,-0.298,-0.316
CO[C@@H]1COC(=O)CC=C[C@@H](C)[C@@H]2C=C[C@@H](O)[C@@H](COC(=O)CC=C[C@H]1C)O2,-0.805,0.142 (inactive),0.0864,-0.16,-0.235,-0.635,0.156,0.228,1.38,-0.363
CO[C@@H]1COC(=O)CCC[C@@H](C)[C@H](OC)COC(=O)[C@H](Cc2ccccc2)NC(=O)CC=C[C@H]1C,-0.603,0.274 (inactive),-0.16,-0.175,-0.571,-1.42,-0.34,-1.56,1.39,-1.21
COCCCNC(=O)[C@]1(CCC(=O)OC(C)(C)C)N=C(c2ccc(OCCCO)cc2)O[C@@H]1c1ccccc1N=[N+]=[N-],0.913,0.201 (inactive),0.534,-0.092,0.725,3.09,0.0106,1.31,-0.18,1.17
O=C1O[C@@H](c2ccccc2)[C@@H](c2ccccc2)N2[C@@H](c3ccccc3OCCO)[C@]3(C(=O)Nc4ccc(C#CCCO)cc43)[C@@H](C(=O)O)[C@H]12,0.682,0.215 (inactive),1.14,0.473,0.58,1.51,0.133,1.2,0.553,1.15

Structure (SMILES),composite z-score (Albumin (Bos taurus)),composite Z-score [1],composite z-score [2],composite z-score [3],composite z-score [4],composite z-score [5],composite z-score [6],composite z-score (Sam68 (KHDRBS1)),composite z-score [7],composite z-score [8]
C=CC[C@]1(C(=O)NCc2ccccc2)N=C(c2ccc(OCCCO)cc2)O[C@H]1c1ccccc1,0.866,-0.275 (inactive),0.0488,-0.123,0.69,2.65,0.308,1.28,-0.911,0.691
C[C@H]1CC[C@@H](C(=O)O)N[C@@H]1c1ccc(C#CCN(C)C)cc1,-0.0169,0.26 (inactive),0.0556,-0.149,0.37,-0.144,-0.0228,-0.331,0.591,0.574
CO[C@@H]1COC(=O)CC=C[C@@H](C)[C@@H]2C=C[C@H](O)[C@@H](COC(=O)[C@H](C)NC(=O)CC=C[C@H]1C)O2,-0.107,0.581 (inactive),-0.0328,-0.164,-0.455,-1,1.27,0.249,1.54,-0.016
C=C(CCCC)C(=O)CC[C@@H](OC(C)=O)c1cccc(OCCO)c1,-0.528,0.0491 (inactive),-0.0933,-0.193,0.767,-0.022,0.953,-0.106,0.582,0.259
COc1ccc(OC[C@H]2Cc3c(-c4ccccc4)nc4c(c3CO2)CN(CCOc2ccccc2)CC4)cc1,0.445,0.812 (inactive),0.0562,-0.108,0.234,0.678,0.379,1.07,0.419,1.08
CCN1C(=O)[C@H]2[C@H]3[C@H](O)[C@H](O)CC(=NOC(C)CN4CCCCc5nc(C)c(C)cc54)[C@@H]3CC[C@H]2C1=O (stereo not given in full),-0.428,-0.467 (inactive),-0.0511,-0.0539,-0.144,-0.144,0.0096,0.238,1.22,-0.0891
CO[C@@H]1COC(=O)CCC[C@@H](C)[C@H](OC)COC(=O)CCC[C@H]1C,-0.27,0.231 (inactive),-0.0967,-0.0907,-0.277,-0.307,-0.0693,-0.12,0.777,-0.302
COCCOC(=O)N1C(=O)[C@@]2(c3cc(C#CCNC(N)=O)ccc31)[C@H](c1ccccc1OCCO)N1[C@H](c3ccccc3)[C@H](c3ccccc3)OC(=O)[C@H]1[C@@H]2C(=O)N1CCN(c2ncccn2)CC1,0.583,0.339 (inactive),0.169,-0.0028,0.537,1.92,0.579,1.32,-0.119,1.06
COC(=O)[C@@H]1N=C(c2ccc(OCCCO)cc2)O[C@@H]1c1ccccc1N=[N+]=[N-],0.731,-0.384 (inactive),0.149,-0.0534,0.666,1.92,0.35,1.05,-0.456,0.928
CCOC(=O)[C@H](CC(C)C)NC(=O)CCC1CC(OC(=O)NCCc2ccc(F)cc2)CC2(CCCC(COC(=O)NCc3ccccc3)O2)O1 (stereo not given in full),0.173,-0.0657 (inactive),0.257,-0.131,0.274,1.27,0.362,1.14,0.623,0.754
CC(C)[Si]1(C(C)C)O[C@@H](c2ccccc2)c2cc(C3CC3)nc(-c3ccccc3)c21,0.23,-0.773 (inactive),-0.16,-0.102,-0.169,0.423,0.202,-0.308,0.324,-0.77
O=C1[C@H]2[C@H]3[C@H](O)[C@H](O)CC(=NO[C@@H]4O[C@H](CO)[C@@H](O)[C@H](O)[C@H]4O)[C@@H]3CC[C@H]2C(=O)N1c1ccc(F)cc1F,0.241,-0.836 (inactive),-0.0612,-0.104,-0.0947,-0.0596,0,0.465,0.426,0.262
CC(=O)O[C@H]1C2=C(C(=O)[C@@H]3O[C@@H]31)[C@H]1C(C)O[C@@H]2[C@@]23C(=O)[C@@H]4O[C@@H]4[C@@H](O)C2=CO[C@H](C)[C@@H]13 (stereo not given in full),0.922,0.112 (inactive),0.0026,-0.0937,-0.0716,-0.519,-0.283,-0.113,0.249,-0.629
O=C1C[C@@H](O)[C@@H](O)[C@@H]2[C@@H]3C(=O)N(C4CCCCC4)C(=O)[C@@H]3CC[C@H]12,0.258,-0.236 (inactive),0.0208,-0.0761,0.168,0.323,-0.505,0.742,0.325,0.564
Cc1ccc(C2CC=C(C(=O)O)CN2S(=O)(=O)c2ccc(C)cc2)cc1 (stereo not given),0.921,-0.326 (inactive),0.0203,-0.0567,0.78,0.93,0.953,1.32,0.193,1.12
C#CCCCON=C1C[C@@H](O)[C@@H](O)[C@@H]2[C@@H]3C(=O)N(CCC(=O)OCC)C(=O)[C@@H]3CC[C@@H]12,0.674,-0.521 (inactive),0.0836,-0.0404,-0.0544,0.166,1.05,-0.349,0.715,-0.962
